Sampled rows, rich in hits. Any-hit rate of the full collection: about 19%.
IL-1B inflam inh: qHTS for Inhibitors of Inflammasome Signaling: IL-1-beta AlphaLISA Primary Screen. THP-1 LPS/ATP IL-1B secretion, AlphaLISA, 16 h; stronger effect = lower value. activity change, % at 57.5 µM. 360,000 tested, 4.7% active; in the data active = activity change below about -50%; inconclusive = mostly about -30% to -49%
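Secreted IL-1B measured by AlphaLISA bead assay after 16 h compound exposure of THP-1 cells; compounds (final up to 57.5 uM) added 1 h before LPS (250 ng/mL) and ATP (1.25 mM) stimulation; lower signal means less secretion.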
HT1080NT lethal: qHTS for induction of synthetic lethality in tumor cells producing 2HG: qHTS for the HT-1080-NT fibrosarcoma cell line. HT-1080-NT fibrosarcoma viability, CellTiter-Glo ATP luminescence, 48 h. Potency, µM (doses to about 46.1 µM), usual class: cytotoxic. 360,000 tested, 1.6% active. AID 686970, 2013;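 also: NT is the 2HG producing partner of a matched IDH1 knockdown line; nearly all actives have a fitted effect of over 55% in size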
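HT-1080-NT; 750 cells/well; 5% FBS RPMI; 48 h compound, 37 degrees C; CellTiter-Glo luminescence; curve fitting and curve-class assignment.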
DT40 TDP1 CPT: qHTS for Inhibitors of human tyrosyl-DNA phosphodiesterase 1 (TDP1): qHTS in cells in presence of CPT; chicken DT40 Tdp1-/-;hTDP1 cells + 20 nM CPT, ATP luminescence, 48 h; Potency, µM (highest dose often 46.2 µM), most hits filed as inhibitors; 420,000 tested, 12% active; AID 686979, 2013; also: nearly all actives have a fitted effect of over 55% in size
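Chicken DT40 Tdp1-/- cells complemented with human TDP1, 400 cells/well, exposed to compounds plus 20 nM camptothecin for at least 48 h at 37 C; viability read as ATP content by CellTiter-Glo luminescence.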
ELG1 DNA repair: qHTS screen for small molecules that inhibit ELG1-dependent DNA repair in human embryonic kidney (HEK293T) cells expressing luciferase-tagged ELG1; 330,000 tested, 2.3% active; AID 504467, 2011; Potency, µM (series often up to 46.1 µM), actives largely listed as inhibitors; HEK293T ELG1-luciferase reporter, luminescence, 16 h; DNA damage induced by 5-fluorouridine; also: nearly all actives have a fitted effect of over 55% in size
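Quantitative HTS, concentration-response format. 2,000 cells/well co-treated with 5-fluorouridine and compound, 16 hr in 5% CO2 at 37 °C; ONE-Glo luminescence read after 30 min.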
HT1080 IDH1KD tx: qHTS for induction of synthetic lethality in tumor cells producing 2HG: qHTS for the HT-1080-IDH1KD cell line. HT-1080 IDH1 knockdown viability, ATP luminescence, 48 h. 360,000 tested, 2% active. Potency, µM (doses to about 46.1 µM), hits mostly cytotoxic
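Using the IDH1-knockdown HT-1080 line run in the same batch and compound series as the NT line, viability after 48 h at 37 °C was determined by CellTiter-Glo luminescence and expressed as % activity.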
DT40 TDP1 no CPT: qHTS for Inhibitors of human tyrosyl-DNA phosphodiesterase 1 (TDP1): qHTS in cells in absence of CPT | DT40 Tdp1-/- hTDP1 cells, no CPT, ATP luminescence, 48 h | Potency, µM (doses to about 46.2 µM), usual class: inhibitors | 420,000 tested, 15% active | AID 686978, 2013; also: nearly all actives have a fitted effect of over 55% in size
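Stably hTDP1-transfected Tdp1-null chicken DT40 cells were treated with library compounds minus camptothecin and grown for at least 48 hr at 37 °C, after which cellular ATP was quantified by luminescence.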
A number is an active result; [ ] = remark or other dose. Unless noted, calls follow the shape of the dose curve; as a rule, active = well fitted curve in the direction sought with a large enough effect; inconclusive = small, poorly fitted or top-dose-only effect, or another doubt; inactive = no such curve, though single readings can be large; an effect the other way counts as inactive or inconclusive.

Screening Cc1cccc(NC(=O)c2cc(-c3ccccn3)nc3ccccc23)c1C returned IL-1B inflam inh inactive, HT1080NT lethal inconclusive, DT40 TDP1 CPT 23µM, ELG1 DNA repair inconclusive, HT1080 IDH1KD tx inactive and DT40 TDP1 no CPT 13µM.
CC(C)N(C(=O)CSc1nc2ccc(Cl)cc2[nH]1)c1ccccc1 was read as DT40 TDP1 CPT inconclusive and DT40 TDP1 no CPT 23.1µM.
Screening CCc1ccccc1NC(=O)CCCn1c(=O)c2cccn2c2ccccc21 returned DT40 TDP1 CPT inconclusive and DT40 TDP1 no CPT 16.4µM.
Screening COc1cccc(NC(=O)COC(=O)c2ccc(C)c(S(=O)(=O)N3CCCCC3)c2)c1 returned IL-1B inflam inh inactive, HT1080NT lethal inactive[9.24 µM], DT40 TDP1 CPT inconclusive, ELG1 DNA repair inconclusive, HT1080 IDH1KD tx inactive and DT40 TDP1 no CPT inconclusive.
`COC(=O)C1=C(CN2CCc3ccccc32)NC(=O)NC1c1cc(C)ccc1C` (stereo not drawn) gave IL-1B inflam inh inactive, HT1080NT lethal inactive, DT40 TDP1 CPT inconclusive, ELG1 DNA repair 13µM, HT1080 IDH1KD tx inactive[9.24 µM] and DT40 TDP1 no CPT inconclusive.
`Cc1ccc(CS(=O)Cc2ccc(C(=O)NC3CCCCCC3)o2)cc1` (stereo not drawn) gave IL-1B inflam inh inactive, HT1080NT lethal inactive, DT40 TDP1 CPT inactive, ELG1 DNA repair inactive, HT1080 IDH1KD tx inactive and DT40 TDP1 no CPT inactive.
`COc1ccc(NC(=O)c2ccc(S(=O)(=O)N3CCCC3)cc2)cc1OC` gave IL-1B inflam inh inactive, HT1080NT lethal inactive, DT40 TDP1 CPT inconclusive, ELG1 DNA repair inactive, HT1080 IDH1KD tx inactive and DT40 TDP1 no CPT inactive.
COc1cc(C2c3[nH]c4ccccc4c3CC3COC(=O)N32)cc(OC)c1O (stereo not drawn) was read as IL-1B inflam inh inactive, HT1080NT lethal inconclusive, DT40 TDP1 CPT 0.29µM, HT1080 IDH1KD tx inconclusive and DT40 TDP1 no CPT 0.29µM.
Screening CCNc1ncc2nc(CCc3ccccc3)c(=O)n(C)c2n1 returned DT40 TDP1 CPT inactive and DT40 TDP1 no CPT inactive.
Screening CC(C)(C)C1CCc2onc(C(=O)Nc3sc4c(c3C#N)CCCC4)c2C1 (stereo not drawn) returned DT40 TDP1 CPT inactive and DT40 TDP1 no CPT inactive.
For COC(=O)CC1Oc2ccc(F)cc2-n2cc(-c3ccc(Cl)cc3)nc21 (stereo not drawn) the results were DT40 TDP1 CPT 9.2µM and DT40 TDP1 no CPT 4.1µM.
For O=c1c2ccc(Cl)cc2nc(-c2ccc([N+](=O)[O-])cc2)n1O the results were IL-1B inflam inh inactive, HT1080NT lethal inactive, DT40 TDP1 CPT 8.2µM, ELG1 DNA repair 9.2µM, HT1080 IDH1KD tx inactive and DT40 TDP1 no CPT 8.2µM.
For O=C1NC2(CCCCC2)C(=O)N1Cc1cccc(C(F)(F)F)c1 the results were IL-1B inflam inh inactive, HT1080NT lethal inactive, DT40 TDP1 CPT inactive, ELG1 DNA repair 9.2µM, HT1080 IDH1KD tx inactive and DT40 TDP1 no CPT inactive.
Screening CC1CCCCN1C(=O)COC(=O)CNC(=O)c1ccc(Cl)cc1Cl (stereo not drawn) returned IL-1B inflam inh inactive, HT1080NT lethal inactive, DT40 TDP1 CPT inactive, ELG1 DNA repair inactive, HT1080 IDH1KD tx inactive and DT40 TDP1 no CPT inactive.
Screening CCS(=O)(=O)NCC(c1cccnc1)N1CCN(c2ccccc2)CC1 (stereo not drawn) returned IL-1B inflam inh inactive, HT1080NT lethal inactive, DT40 TDP1 CPT inactive, ELG1 DNA repair inactive, HT1080 IDH1KD tx inactive and DT40 TDP1 no CPT inactive.
`O=C(CC[C@H]1O[C@@H](n2cnc3c(NC(=O)c4ccccc4)ncnc32)[C@H](O)[C@@H]1O)N[C@@H](CO)c1ccccc1` gave IL-1B inflam inh inactive, HT1080NT lethal inactive, DT40 TDP1 CPT inactive, HT1080 IDH1KD tx inactive and DT40 TDP1 no CPT inactive.
For COc1ccc(N2C(=O)CC(Sc3nc4ccccc4s3)C2=O)cc1OC (stereo not drawn) the results were IL-1B inflam inh inactive, HT1080NT lethal inactive, DT40 TDP1 CPT 4.61µM, ELG1 DNA repair inactive, HT1080 IDH1KD tx inactive and DT40 TDP1 no CPT 2.91µM.
For c1ccc(-n2cnnc2SCc2cn3ccsc3n2)cc1 the results were IL-1B inflam inh inactive, HT1080NT lethal inactive, DT40 TDP1 CPT inactive, ELG1 DNA repair inactive, HT1080 IDH1KD tx inactive and DT40 TDP1 no CPT inactive.
For O=C(Nc1nc(-c2ccccn2)cs1)c1cccc(-n2cnnn2)c1 the results were IL-1B inflam inh inactive, HT1080NT lethal inconclusive, DT40 TDP1 CPT 5.2µM, ELG1 DNA repair inconclusive, HT1080 IDH1KD tx inconclusive and DT40 TDP1 no CPT 4.6µM.
For Cc1c(Cl)cccc1NC(=O)N1CCC(CN2CCCC2)CC1 the results were DT40 TDP1 CPT inactive and DT40 TDP1 no CPT inactive.
COc1ccc(C(=O)N2CCCC(c3cc(C(=O)NCc4cccnc4)no3)C2)cc1 (stereo not drawn) was read as IL-1B inflam inh inactive, HT1080NT lethal inactive, DT40 TDP1 CPT inconclusive, HT1080 IDH1KD tx inactive and DT40 TDP1 no CPT inconclusive.
Cc1ccc(-c2nc(-c3cc4cccc(OCc5ccc(F)cc5)c4oc3=O)no2)cc1 was read as DT40 TDP1 CPT inconclusive and DT40 TDP1 no CPT 18µM.
`Cc1ccc(COc2cccc3cc(-c4noc(-c5ccc(C)cc5)n4)c(=O)oc23)cc1` gave DT40 TDP1 CPT inactive and DT40 TDP1 no CPT inconclusive.
For O=C(COC(=O)c1ccc(F)c(S(=O)(=O)N2CCOCC2)c1)Nc1ccc(Cl)cn1 the results were IL-1B inflam inh inactive, HT1080NT lethal inactive, DT40 TDP1 CPT inactive, HT1080 IDH1KD tx inactive and DT40 TDP1 no CPT inactive.
COc1cccc(NC(=O)c2cc(-c3ccco3)nc3ccccc23)c1 was read as IL-1B inflam inh inactive, HT1080NT lethal inactive, DT40 TDP1 CPT inactive, HT1080 IDH1KD tx inactive and DT40 TDP1 no CPT inconclusive.
